# This is a sample that favours compounds with a hit; in the whole collection about 19% have one here.
# S-ASM inh = blocks human secretory acid sphingomyelinase. placental ASM, HMU-PC fluorogenic substrate, 60 min. Potency, µM (top dose mostly 57.5 µM), inactives show at the top dose activity change, negative = inhibition, usual class: inhibitors. 340,000 tested, 0.006% active; also: potency is read from the fitted curve at half-maximal effect
# Target sequence (P17405 47-631 limits assumed): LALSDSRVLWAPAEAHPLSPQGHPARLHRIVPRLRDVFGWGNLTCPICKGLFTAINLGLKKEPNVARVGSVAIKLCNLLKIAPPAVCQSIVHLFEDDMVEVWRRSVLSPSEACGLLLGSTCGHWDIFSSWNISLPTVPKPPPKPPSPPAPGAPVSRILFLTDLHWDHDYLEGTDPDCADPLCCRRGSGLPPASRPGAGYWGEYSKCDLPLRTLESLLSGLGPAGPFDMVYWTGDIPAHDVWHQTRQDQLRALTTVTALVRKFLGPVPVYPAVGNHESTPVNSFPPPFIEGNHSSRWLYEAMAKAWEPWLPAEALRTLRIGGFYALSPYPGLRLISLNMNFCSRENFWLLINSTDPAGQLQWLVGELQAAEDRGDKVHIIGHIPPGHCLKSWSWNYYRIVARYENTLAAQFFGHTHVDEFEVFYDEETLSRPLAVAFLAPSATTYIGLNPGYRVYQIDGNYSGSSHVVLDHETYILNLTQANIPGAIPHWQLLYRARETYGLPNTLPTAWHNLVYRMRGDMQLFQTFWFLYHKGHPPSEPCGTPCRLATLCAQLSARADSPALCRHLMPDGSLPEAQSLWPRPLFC
#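 Human placenta-derived ASM preincubated with compound 10 min at room temperature, then reacted with 9 uM (final) fluorogenic HMU-PC substrate for 60 min at 37 C. Stop solution raises pH to 10; fluorescence read at Ex 386/Em 447 nm.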
# TGFb SMAD3 inh = TGF-b pathway inhibition; HepG2 CAGA-GFP TGF-b/SMAD3 reporter, GFP fluorescence, 18 h; TGF-beta stimulated, 500 pg/mL final; Potency, µM (series often up to 46.1 µM), for inactives: at the top dose activity, negative = inhibition, most hits filed as inhibitors; 410,000 tested, 1.2% active; AID 588855; also: potency is read from the fitted curve at half-maximal effect; % is scaled to controls: 0 for no effect and ±100 for the full control effect; nearly all actives have a fitted effect of over 65% in size
#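 HEPG2 CAGA-GFP cells (1000/well, DMEM with 1% FBS) were pre-incubated 2 h at 37 degrees C, given compound by pin tool, then stimulated with TGF-beta at 500 pg/mL final for 18 h before per-cell GFP fluorescence imaging.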
# IL1B secr inh = inhibitors of inflammasome signaling (IL-1 beta secretion). activity change, % at 57.5 µM. 360,000 tested, 4.7% active. THP-1 LPS/ATP IL-1B secretion, AlphaLISA, 16 h; stronger effect = lower value; in the data active = activity change below about -50%; inconclusive = mostly about -30% to -49%; also: % is scaled to controls: 0 for no effect and ±100 for the full control effect
#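 Secreted IL-1B measured by AlphaLISA bead assay after 16 h compound exposure of THP-1 cells; compounds (final up to 57.5 uM) added 1 h before LPS (250 ng/mL) and ATP (1.25 mM) stimulation; lower signal means less secretion.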
# TDP1 cell CPT = growth inhibition of DT40 Tdp1-/-;hTDP1 cells with camptothecin (screen for TDP1 inhibitors); chicken DT40 Tdp1-/-;hTDP1 cells + 20 nM CPT, ATP luminescence, 48 h; Potency, µM (top dose mostly 46.2 µM), without a hit: at the highest dose activity change, negative = growth inhibition, most hits filed as inhibitors; 420,000 tested, 12% active; AID 686979; also: potency is read from the fitted curve at half-maximal effect; % is scaled to controls: 0 for no effect and ±100 for the full control effect; nearly all actives have a fitted effect of over 55% in size
#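 Cell growth measured by CellTiter-Glo luminescence after a minimum 48 h, 37 C compound exposure with 20 nM CPT in Tdp1-knockout DT40 cells stably expressing hTDP1, seeded 400/well; qHTS titration format.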
# HepG2 tox = HepG2 cytotoxicity, counter-screen for TGF-b inhibitors. HepG2 CAGA-GFP viability, ATP luminescence, 18 h. Potency, µM (doses to about 46.1 µM), inactives show at the highest dose activity change, negative = cytotoxicity, hits mostly cytotoxic. 410,000 tested, 0.76% active; also: potency is read from the fitted curve at half-maximal effect
#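 CellTiter-Glo luminescence gave cytotoxicity after 18 hours at 37 degrees C. The cells were HepG2 CAGA-GFP in 1% FBS DMEM, stimulated with 500 pg/mL TGF-beta after compound addition. %Activity was normalised to no-cell wells (complete cell-killing) and DMSO (no toxicity), and curves were fitted and classified.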
# TDP1 cell noCPT = qHTS for Inhibitors of human tyrosyl-DNA phosphodiesterase 1 (TDP1): qHTS in cells in absence of CPT. Potency, µM (titrated, usually from 46.2 µM), inactives show at the top dose activity change, negative = growth inhibition, most hits filed as inhibitors. AID 686978, 2013. DT40 Tdp1-/- hTDP1 cells, no CPT, ATP luminescence, 48 h. 420,000 tested, 15% active; also: potency is read from the fitted curve at half-maximal effect; % is scaled to controls: 0 for no effect and ±100 for the full control effect; nearly all actives have a fitted effect of over 55% in size
#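 Luminescent ATP content (CellTiter-Glo) served as the growth readout. Knockout chicken DT40 cells expressing human TDP1 were exposed to compounds without camptothecin for a minimum 48 hr at 37 °C.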
# An asterisk follows results filed as active; i = inactive; ? = inconclusive; nt = no result given. Unless noted, calls follow the shape of the dose curve; as a rule, active = well fitted curve in the direction sought with a large enough effect; inconclusive = small, poorly fitted or top-dose-only effect, or another doubt; inactive = no such curve, though single readings can be large; an effect the other way counts as inactive or inconclusive.
SMILES,S-ASM inh,TGFb SMAD3 inh,IL1B secr inh,TDP1 cell CPT,HepG2 tox,TDP1 cell noCPT
COc1ccc(NC(=O)Nc2c[nH]c(=O)[nH]c2=O)cc1OC,5%,1%,0,-10%,-13%,-8%
Cc1cc(Nc2cccc(Cl)c2)nc2ccc(NC(=O)c3cncc(Br)c3)cc12,nt,?,nt,4.6µM*,-39%,5.2µM*
COc1ccc(NC2CCCN(C(=O)COc3ccc(Cl)cc3C)C2)cc1OC (stereo not given),-3%,-23%,i,23µM*,-25%,26µM*
O=C1OC(c2cccc([N+](=O)[O-])c2)C2(CCCC2)C(=O)C12CCCCC2 (stereo not given),nt,?,-9,23µM*,-20%,?
CSc1ccc(Cn2c(C)c(C(=O)NCc3cccc(C(F)(F)F)c3)sc2=O)cc1,nt,-27%,-12,?,-9%,?
O=C1NC2(CCCCCC2)C(=O)N1Cc1cccc([N+](=O)[O-])c1,-1%,-11%,-5,?,-13%,?
COc1cccc2c1Oc1ncccc1N(C(=O)CCC(=O)NCc1ccc(OC(C)C)cc1)C2,nt,?,nt,?,-17%,?
COC(=O)c1cc(C(=O)NCCN2C(=O)S/C(=C\c3cccs3)C2=O)cc([N+](=O)[O-])c1,-6%,-4%,-12,?,-1%,?
O=C(CSc1nnc2ccccn12)Nc1ccc(S(=O)(=O)N2CCOCC2)cc1,2%,10%,17,-2%,5%,0%
OCc1nc2ccccc2n1CCCOc1ccc(Br)cc1,-1%,-2%,-11,16µM*,-13%,18µM*
COc1ccc2c(c1)Sc1ccccc1N2CCN(C)C,-2%,23%,?,?,-45%,-23%
O=C(NCc1ccccn1)c1cc(-c2ccc(Br)cc2)nc2ccccc12,1%,6%,-4,?,-6%,13µM*
CN(CC(=O)Nc1ccc(N2CCOCC2)cc1)C(=O)CCCOc1ccc(Cl)cc1Cl,-4%,?,-17,9.2µM*,-20%,?
COc1cc(C(=O)O/N=C2\C=CC(=O)C(C)=C2)cc(OC)c1OC,-6%,?,-72*,6.5µM*,-108%,16µM*
Cc1ccc(NC(=O)CCCc2nc3ccccc3c(=O)[nH]2)c(Cl)c1,-1%,11%,4,18µM*,1%,15µM*
COc1cc(C(=O)NCCN2C(=O)S/C(=C\c3cccs3)C2=O)cc(OC)c1OC,-10%,?,-5,?,4%,16µM*
N/C(=N\OC(=O)COc1ccc(Cl)cc1Cl)c1ccncc1,1%,-30%,-24,-15%,-35%,-26%
Cc1cc(Nc2ccccc2)c2c([N+](=O)[O-])cc(C)c(C)c2n1,-16%,?,-4,9.2µM*,5%,23µM*
COc1ccc(CNC(=O)c2cc3c(=O)n(Cc4cccnc4)ccc3nc2C)cc1,nt,3%,nt,10%,-14%,0%
CC(C)N1CCN(Cc2cccn2-c2ccccn2)CC1CCO (stereo not given),0%,10%,11,7%,3%,11%
C=CCNC(=O)/C(C#N)=C/c1ccc(SC)cc1,50%,6%,-57*,-6%,-19%,?
CCCCCN(C(=O)CCC(=O)OCc1ccccc1Cl)c1c(N)n(CCCC)c(=O)[nH]c1=O,-1%,0%,0,?,1%,-18%
CCN(CC)CCC(c1ccc2c(c1)OCO2)c1c(OC)cc(OC)c2c(C)cc(=O)oc12 (stereo not given),nt,-8%,nt,nt,-14%,nt
CC(C)CCN1C(=O)c2cccc3c(N)ccc(c23)C1=O,4%,241%,-6,-14%,-150%,?
CCc1ccc(N(CC(=O)NC2CC2)S(=O)(=O)c2ccc(C)cc2)cc1,-3%,0%,21,-22%,-4%,-11%
SMILES,S-ASM inh,TGFb SMAD3 inh,IL1B secr inh,TDP1 cell CPT,HepG2 tox,TDP1 cell noCPT
Cc1ccc(-n2nc3c(=O)n(CC(=O)NC4CCCCC4)nc(C)c3c2C)cc1,-2%,?,-17,-23%,-8%,?
CN(C(=O)CSc1nnc(-c2cccs2)n1C1CC1)C1CCS(=O)(=O)C1 (stereo not given),1%,1%,25,4%,0%,5%
CCCCCC(=O)Nc1cccc(C2=NOC3(C2)C[C@@H](C(N)=O)N(C(=O)CC(c2ccccc2)c2ccccc2)C3)c1 (stereo not given in full),-12%,?,0,23µM*,-6%,?
c1ccc(-c2cccc(N3CC4(CCNCC4)C3)c2)cc1,nt,nt,nt,9.2µM*,nt,9.2µM*
Cc1ccc(N2CCN(c3ncccc3[N+](=O)[O-])CC2)c(C)c1,-5%,?,-50*,2%,-37%,?
Clc1ccc(NCc2nc3ccccc3n2CCOc2ccccc2)cc1,nt,?,nt,13µM*,-27%,21µM*
CCOc1ccc(N2C(=O)CC(Sc3nc(C)cc(C)n3)C2=O)cc1 (stereo not given),1%,-11%,36,-20%,-30%,1%
CCC1CCCCN1C(=O)c1sc2nc(C)nc(N(CC)CC)c2c1C (stereo not given),3%,-25%,18,?,-5%,16µM*
COC(=O)c1ccc(COc2cccn3c(N(C)C(=O)CCC4CCCC4)c(C)nc23)cc1,nt,?,16,18µM*,-46%,21µM*
COc1ccc(CNc2ncncc2-c2cccnc2)c(OC)c1,nt,nt,nt,-1%,nt,-23%
